This note sets out measurements from PubChem BioAssay AID1159506 (National Center for Advancing Translational Sciences (NCATS), 2015).

Over roughly 59,000 sequences, the read-out has its median near -0.00055; the lowest 2% begin near -2. The full list was thinned out, with the lowest values kept by preference.

A short description of the assay: Identification of proteins required for the processing of the EWS-FLI1 nascent transcript.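 Note: robust z of luciferase light less the median z of siRNAs with the same seed.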 Particulars: TC32 Ewing sarcoma NR0B1-luc vs CMV-luc (EWS-FLI1 target promoter against control promoter), 48 h; screened at 20 nM (by protocol). In short, it runs like this: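 Genome-wide siRNA screen (Ambion v4.1, three siRNAs per gene, 20 nM final, RNAiMax) in Ewing sarcoma TC32 cells carrying NR0B1-promoter or CMV-promoter luciferase; OneGlo luciferase read 48 h post-transfection. Data normalized, z-score-MAD transformed and seed-adjusted.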
UUACUGGAGACCAAUCUUC against FDFT1 returned a seed-corrected z-score of -1.01. With UAUUAUUCGACUCAUGGUC against EFCAB2 the figure was -2.54; with UCUGAUGUAAUUUCCAGUU against AARD, 0.424; with UAUAACUUGAGAGUAGCUC against POPDC2, 0.283. As for AAUCUUGGUCUUACUGUCC against PKN1, the figure is -1.59; as for UCUCUUUAUGCAGCUGACA against LTF, -2.1. With UUUGUUUGCACCAGUUGUC against OTUD1 the figure was 0.434; with UAGGAACCAGAAAUAAUCC against ATP8A2, -0.455. On to UGACGUGUCAUUCUCAUAC against ZNF69, for which the seed-corrected z-score was -2.01. As for UACGAGGAUGUUGUAUUCC against N4BP1, the figure is -0.092; as for UAGACGAUAAGACUCUUUC against NCOA7, -0.339.

As to UAUGGUUAGACCGCUUUCG against KIAA0408, the seed-corrected z-score was 0.0809. In turn, UAACCUAUCAUAUUGGUAG against DDX17 showed a seed-corrected z-score of 0.216. As to UCUGUUACAAUUGUUCCAC against ETF1, the seed-corrected z-score is -0.812.

In turn, AAGGUGUUCACGUAGGCUG against CLN3 registered a seed-corrected z-score of -2.78.

Consider UUCUUGGUGUUGUAGAAGG against AGPAT2, for which the seed-corrected z-score was 0.219. ACAGAUAUUGUAAAUCUCC against TMEM14C gave a seed-corrected z-score of 0.508. With UGACUGACACUUUCAAAGC against SHC1 the figure was -0.358; with UCGGUAUUCGAUGUGGUCC against CD177, 1.39; with UUUGGUGCAAAAACCGUGU against WTIP, -2.

Take UCGUUUACCAAACAGUUUC against BTK: the seed-corrected z-score was -0.0928. With UUAUAAUCUACAUGCUUUC against MRPS18C the figure was 0.39. With UGAUGUCUACAAUAUCACC against RPL21 the figure was -2.69; with UUAGGAACUCGAACGACGU against GTF2F1, 0.889. With UGAAUAUCAAGUUAGAUCC against OR5AK2 the figure was 0.308; with AUCGGAUACCGUGAGAUCC against OXA1L, 0.367.

In the case of UAUUCGAGCGCAGUGCUGG against C10orf67, the seed-corrected z-score is -0.133. With UUUGAUAUGAUGUUCCACC against DDX50 the figure was -0.378; with UUCUGGUCGAGAGCAUCUG against MAGEB16, -2.42; with UCUGUGGUGAUGAACACUC against OR5J2, -1.13.

Sequence AAAGCAAAUAGUAUGGUUC against ATG5 had a seed-corrected z-score of 0.522.

For UUCAUCUCCACAAUCACCG against MAG, the seed-corrected z-score was determined as -0.753. UUUAGUUCACCCUGAAUCG against NUP54 yielded a seed-corrected z-score of -0.0579. Turning to UUGGUGAAUAGUCUCUUUC against RPS2P45, the seed-corrected z-score worked out at -0.275. For the sequence UUAUGUUUUCCUACUCCAC against TCEAL1, the seed-corrected z-score was -2.4. As for UCUGGUUCUUGUUCAAGUG against PCDH17, the figure is -1.28. With UUCAUGUGAACUUACAGUU against UQCRHL the figure was 0.0588. With UUCGAAGCAUCUUUUGGGC against RPL7P9, the seed-corrected z-score was -2.28. As for UGUGGAAACAUUGAUCUGC against PRPF4, the figure is -1.56. As for AAACUUGUACACGUUCUUG against RPN2, the figure is 1.31; as for UUUUCUUGCGUUUAUGUGG against C11orf57, 0.448. As for UCUUUGAACAGGAUAAACC against HNRNPAB, the figure is 0.756; as for UUCGUUAAGCAAACACUCG against ADAMTS9, 0.367; as for UGAGUCAUAAGAAGGGUCU against FLI1, -6.98. As to UUUAUAGUCAAUGGUAUUG against TAF1D, the seed-corrected z-score is -0.19. As for UAUUGUAGAUUGAACAGCC against NSMCE2, the figure is 0.561. As to UAUCGCUCCUGACUAUUGC against PPP1R10, the seed-corrected z-score turned out to be -0.157. With UACUCGUACACUUCCAUGC against THBS3 the figure was 1.22; with UCGUUGUUCAAACCAUUCC against ZEB2, -2.94. With UCUCGAAUGAGAAUGCUCC against CSTF3 the figure was -0.0852; with UCAAGUCCGACUUGGAGCG against FAM110A, -0.0203. With CUUUCAGCGUGGCUGUUCC against C6orf132, the seed-corrected z-score is -4.94. With AAGAAUUCCAUACAUCUUC against ACKR1 the figure was -0.0448; with UCAUGAUCUGCGAAGUUGG against CCDC75P1, -2.24; with ACAAUUUCAAGCUCCUGUC against MAGOHB, -1.58.

The sequence AACUCAUUCCCUUCUUUCC against ZMAT3 returned a seed-corrected z-score of -0.582. Regarding UAGGUGAACAUCAUGACGC against ITGB5, the seed-corrected z-score turned out to be -0.131. UAUAGAGGAAAGCUAUGCC against ERCC6L registered a seed-corrected z-score of 0.528.

In turn, UAAGGUUCGACCUGCAGAG against MNX1-AS1 registered a seed-corrected z-score of -2.4. With UUCAUGGUAGGAAAGGUCU against DXO the figure was 1.33; with UGCUUGAACGUGUCCGUCC against LRRC4B, -0.284; with UUCUUAGACACGUAGUACC against KAT2B, 0.834. With AUCUCAUAAAAGAUCAUCC against NUTM1 the figure was -0.0209; with UCGGAGAUCAGGCUAGUGG against TMEM82, -2.03.

Sequence UCAGGCUCAACCACCAGCA against ESRRA displayed a seed-corrected z-score of -1.16. With AAUUCGAUUAGAGAGUGUC against SENP5 the figure was 0.00396.
